This is a sample that favours compounds with a hit; in the whole collection about 11% have one here.
BAZ2B block: BAZ2B (human) inhibition; Q9UIF8; AlphaScreen BAZ2B-H3K14Ac peptide displacement; Potency, µM (series often up to 114 µM), inactives show at the highest dose activity change, negative = inhibition, most hits filed as inhibitors; actives 4.4% (n = 360,000); further: on the % scale 0 is the no-effect control and ±100 the full control effect; nearly all actives have a fitted effect of over 60% in size
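Compounds, titrated to a top concentration of 110 uM, were incubated 30 min at room temperature with preformed BAZ2B/acetyl-K14 H3 peptide complex (50 nM each). Proximity signal was measured by AlphaScreen after 20 min with beads.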
L3MBTL1 inh: L3MBTL1 (human) inhibition. AlphaScreen L3MBTL1–H3K9me1 peptide binding. Potency, µM (doses to about 57.1 µM), for inactives: at the highest dose activity, negative = inhibition, actives largely listed as inhibitors. actives 0.66% (n = 230,000). AID 485360; further: on the % scale 0 is the no-effect control and ±100 the full control effect; nearly all actives have a fitted effect of over 60% in size
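AlphaScreen proximity signal between nickel-chelate acceptor and streptavidin donor beads (final 10 ug/mL) reports binding of 50 nM L3MBTL1 to 75 nM biotin-H3 K9me1 peptide; complex incubated with compounds 30 min at room temperature; cefsulodin titration as control.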
G9a block: blocks human histone lysine methyltransferase G9a; Q96KQ7; G9a H3K9 monomethylation, AlphaScreen, 2 h; Potency, µM (top dose mostly 102 µM), without a hit: at the highest dose activity, negative = inhibition, actives largely listed as inhibitors; actives 8.8% (n = 350,000); AID 504332; further: on the % scale 0 is the no-effect control and ±100 the full control effect; nearly all actives have a fitted effect of over 75% in size
Target sequence (Q96KQ7 913-1193 limits assumed): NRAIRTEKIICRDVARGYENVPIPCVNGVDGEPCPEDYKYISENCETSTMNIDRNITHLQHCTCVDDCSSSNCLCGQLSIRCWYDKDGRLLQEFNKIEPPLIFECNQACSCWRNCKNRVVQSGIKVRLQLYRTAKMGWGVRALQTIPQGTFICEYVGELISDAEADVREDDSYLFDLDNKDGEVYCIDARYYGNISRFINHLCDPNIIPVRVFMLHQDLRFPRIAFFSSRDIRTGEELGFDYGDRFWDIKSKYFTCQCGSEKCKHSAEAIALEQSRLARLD
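Using a bead-based AlphaScreen, monomethylated H3K9 product from 2 h room-temperature reactions (G9a 20 nM, peptide 500 nM, SAM 20 uM) was detected with 0.5 ug/mL rabbit anti-H3K9me1 antibody.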
HP1b chromo inh: HP1-beta chromodomain-methylated histone interaction inhibition. P83916. actives 0.56% (n = 390,000). AlphaScreen HP1-beta / biotin-H3K9me3 peptide binding. Potency, µM (doses to about 114 µM), for the others: at the top dose activity change, negative = inhibition, most hits filed as inhibitors. AID 540317; further: nearly all actives have a fitted effect of over 70% in size
Target sequence (P83916 whole entry, looked up): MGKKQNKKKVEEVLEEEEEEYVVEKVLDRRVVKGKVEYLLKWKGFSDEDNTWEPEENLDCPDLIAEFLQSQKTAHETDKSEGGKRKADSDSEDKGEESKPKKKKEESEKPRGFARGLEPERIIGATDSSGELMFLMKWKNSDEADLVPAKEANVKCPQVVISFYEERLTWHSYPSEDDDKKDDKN
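HP1-beta protein (50 nM final) preincubated 30 min at room temperature with biotinylated H3(1-18)K9me3 peptide (50 nM) in PBS pH 7.4, 0.01% Tween-20, then compound added for 30 min. AlphaScreen streptavidin donor/nickel chelate acceptor beads (10 ug/mL final), 30 min dark, luminescence read.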
JMJD2A Tudor: inhibitors of human JMJD2A Tudor domain | actives 4.4% (n = 390,000) | O75164 | AlphaScreen JMJD2A-Tudor / H3K4me3 peptide binding | Potency, µM (highest dose often 114 µM), without a hit: at the highest dose activity change, negative = inhibition, actives largely listed as inhibitors; further: on the % scale 0 is the no-effect control and ±100 the full control effect; nearly all actives have a fitted effect of over 50% in size
Active calls of the source: *; u = inconclusive; x = no result shown; ! = a repeat was not active; [ ] = another dose, or the depositor's remark. The call rests on the fitted dose curve; in most records, active means well fitted inhibition curve with a large enough effect; inconclusive means small, poorly fitted or top-dose-only effect; inactive means no such curve, though single readings can be large or run the other way. Potency means the concentration at half of the fitted maximal effect.

SMILES	BAZ2B block	L3MBTL1 inh	G9a block	HP1b chromo inh	JMJD2A Tudor
COc1cccc(CN2CCc3nc(N4CCN(c5ncccn5)CC4)ncc3C2)c1	40µM*	x	-1%[12.7 µM]	-7%	63µM*
CCOP(=O)(OCC)/C(C#N)=C/c1cc(OC)ccc1OC	-6%	10%	-8%[2.33 µM]	41%	-8%
COc1ccc(NC(=O)CN2C(=O)C(C)N=C(c3ccccc3F)c3cc(Cl)ccc32)c(OC)c1 (stereo not given)	-34%	x	-31%[59 µM]	5%	-33%
CN(C)/C=C1/C(=O)NC(=O)N(CCNc2ncc(C(F)(F)F)cc2Cl)C1=O	u	-9%	45µM*	-10%	-28%
COc1ccc(/C=C/C(=O)c2c(O)n(CCC3=CCCCC3)c(=O)[nH]c2=O)cc1	0%	8%	13%[59 µM]	31%	-32%
c1ccc2c(c1)OCC(C1=NCCN1)O2 (stereo not given)	u	7%	28µM*	41%	9%
C[C@]12CCC(=O)C=C1CCC1C2CC[C@@]2(C)C1CC[C@]2(C)O (stereo not given in full)	x	4%	x	8%[57 µM]	-17%
Cc1nn(CCc2n[nH]c(=S)n2-c2cccc(Cl)c2)c(C)c1[N+](=O)[O-]	2%	x	1.1µM*	21%	45µM*
Oc1c(Br)c(Br)c(Br)c(Br)c1Br	56µM*	-12%	5%[0.501 µM]	-23%	u
Cn1cccc1/C=C1\C(=O)NC(=O)N(Cc2ccco2)C1=O	56µM*	x	u	45µM*	56µM*
COc1ccc(-c2noc(CN3C(=O)c4ccccc4C3=O)n2)cc1	12%	11%	u	23%	-14%
CC1=NN=C(c2ccc(N)cc2)c2cc3c(cc2C1)OCO3	u	-4%	7.5µM*!	23%	u
CCOc1ccccc1CN(CCc1ccc2c(c1)OCO2)Cc1ccc(CC)cc1	40µM*	x	u	u	5µM*
O=C(N/N=C/c1c(O)n(CCC2=CCCCC2)c(=S)[nH]c1=O)c1ccccc1	-5%	6%	u	17%	u
O=c1[nH]c(=O)n(Cc2ccc(F)cc2)c(O)c1C=NCc1cccnc1	-9%	-4%	5%	10%	-18%
O=C1NC(=O)N(c2ccccc2)C(=O)/C1=C/C=C/c1ccco1	-35%	x	35µM*	-19%	-29%
NNCc1ccccc1	x	x	-51%[2.33 µM]	-28%	20µM*
COc1ccc(OCc2nnc(SCC(=O)NCC3CCCO3)n2N)cc1 (stereo not given)	x	2%	x	u	-14%
COc1ccc2[nH]c3c(c2c1)CCN=C3C	45µM*	-11%	8.9µM*	-29%	35µM*
CN1CCCCC1c1ccc(-c2cccnc2)nc1 (stereo not given)	u	7%	-118%[59 µM]	32%	-18%
CCOc1cc(C=C2C(=O)NC(=O)NC2=O)ccc1OS(=O)(=O)c1ccccc1	-9%	x	22µM*	11%	79µM*
Cc1ccc(-n2c(C)cc(/C=C3/C(=O)NC(=O)N(Cc4ccco4)C3=O)c2C)cc1	35µM*	u	u	-14%	u
COc1ccc(CCNC(=O)CCS(=O)(=O)c2ccc3c(c2)oc(=O)n3C)cc1OC	-17%	x	64%	64%	-9%
O=C(CN1CCOCC1)Nc1ccc(Br)cc1C(=O)c1ccccc1	1%	7%	-7%[59 µM]	8%	-10%
CC1=C2C[C@H]3[C@@H](CC=C4C[C@@H](O)CC[C@@]43C)[C@@H]2CC[C@]12O[C@@H]1C[C@H](C)CN[C@H]1C2C (stereo not given in full)	x	x	7%[59 µM]	x	x
SMILES	BAZ2B block	L3MBTL1 inh	G9a block	HP1b chromo inh	JMJD2A Tudor
Fc1ccc(CNCCc2ccccc2)cc1	x	12%	u	u	22µM*
CCOc1ccc(C=C2C(=O)NC(=S)NC2=O)cc1OCC	x	x	x	-3%	u
CCn1c(O)c(C=NCc2ccccc2)c(=O)[nH]c1=S	-19%	x	u	6%	-21%
CNc1ccc2nc3ccccc3[n+](C)c2c1	35µM*	x	-33%[2.33 µM]	u	-33%
C=CCN1CCc2cccc3c2C1Cc1ccc(O)c(O)c1-3 (stereo not given)	x	x	0.35µM*	x	x
COc1ccc(CCNCc2ccc(C)s2)cc1OC	-18%	4%	-28%	5%	-23%
Cc1ccc(/C=C2\C(=O)NC(=O)N(CCc3ccc(F)cc3)C2=O)o1	-8%	u	3.2µM*	27%	-24%
CCc1ccc(N2C(=O)NC(=O)/C(=C\c3cccn3CCOc3ccc(C(C)C)cc3)C2=O)cc1	-18%	-4%	7.1µM*	19%	u
Cn1c(O)c(C=NC(CC(N)=O)C(=O)O)c(=O)n(C)c1=O (stereo not given)	-2%	5%	u	x	x
CCCCCCCCCCCCCC(=O)OC1C(C)[C@@]2(O)C(C=C(CO)C[C@]3(O)C(=O)C(C)=C[C@H]23)[C@@H]2C(C)(C)[C@]12OC(C)=O (stereo not given in full)	x	x	-31%[2.33 µM]	x	x
CCOc1ccc(NC(=O)C2CCCN2C(=O)Oc2ccccc2)cc1 (stereo not given)	-22%	x	-9%	36%[57 µM]	u
CCCCC/C=C\C/C=C\C/C=C\C/C=C\CCCC(=O)NCC(=O)O	x	x	12µM*!	x	x
O=c1[nH]c(=S)n(C2CC2)c(O)c1C=NCc1cccnc1	-4%	-5%	u	29%	28µM*
COc1ccc(N2CCN(c3ncnc4c3nc3n4CCCCC3)CC2)cc1	u	x	11µM*	-13%	u
COC(=O)c1ccccc1OC(=O)c1ccc(Br)o1	12%	3%[11.4 µM]	1%[12.7 µM]	50%	-9%
COc1cc(Br)c(CNCCc2ccc3c(c2)OCO3)cc1OC	u	-7%	8.9µM*	u	25µM*
Cc1cccc(N(CC(=O)NCCSc2ccc(Cl)cc2)S(=O)(=O)c2ccccc2)c1C	-1%	x	-50%[59 µM]	41%	4%
CN(C)[C@@H](Cc1ccccc1)c1ccccc1	x	x	-24%[12.7 µM]	x	x
CCn1c(O)c(C(c2ccccn2)c2c(O)n(CC)c(=S)[nH]c2=O)c(=O)[nH]c1=S	32µM*	-3%	u	21%	4µM*
CC(C)n1c(/C=C/[C@H](O)C[C@H](O)CC(=O)O)c(-c2ccc(F)cc2)c2ccccc21	-3%	7%	u	x	-25%
CCOC(=O)c1ccc(N=C(CC)c2c(O)n(C)c(=O)n(C)c2=O)cc1	-38%	x	u	1%	u
Cc1c(C=C2C(=O)NC(=O)NC2=O)c(=O)n(-c2ccccc2)n1C	-14%	12%	u	18%	u
CC(C)N1C(=O)CC2(CC[N+](C)(CCOC(=O)C(O)(c3ccccc3)c3ccccc3)CC2)C1=O (stereo not given)	-24%	-3%	40µM*	46%	-5%
FC(F)(F)c1cccc(C2NCc3ccccc3-n3cccc32)c1 (stereo not given)	u	x	u	4%	u
COc1ccc(-c2cc(-c3ccccc3)[n+](C)c(-c3ccccc3)c2)cc1	0%	7%	8%	-16%	-13%
CCN1C[C@@]2(C)CC[C@@H](OC)[C@@]34C2C(O)[C@@]2(OCO[C@]25CC(OC)C2C[C@@]3(O)C5C2O)C14 (stereo not given in full)	x	x	-1%[2.33 µM]	x	x
CC1(c2ccc(Cl)cc2Cl)OCC(Cn2cncn2)O1 (stereo not given)	71µM*	1%	u	-2%	-15%
CCN(CC)c1ccc(CN(C)CCc2ccc(OC)c(OC)c2)cc1	45µM*	-4%	u	u	10µM*
